# Source: PubChem BioAssay (NCATS)
# Records with an inconclusive call do not appear. Entries that show only a call come without a potency. Calls of active or inactive are those of the source. Calls follow the shape of the dose curve; as a rule, active = well fitted curve in the direction sought with a large enough effect; inconclusive = small, poorly fitted or top-dose-only effect, or another doubt; inactive = no such curve, though single readings can be large; an effect the other way counts as inactive or inconclusive.
# What was measured:
# [1] = qHTS to identify inhibitors of the type 1 interferon - major histocompatibility complex class I in skeletal muscle: primary screen against the NCATS Mechanism Interrogation Plate v5.0 (MIPE) Libary (AID 1347411); also: nearly all actives have a fitted effect of over 65% in size; also: potency is read from the fitted curve at half-maximal effect
# Outline: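 Cells were genome-edited human myoblasts carrying a HiBit tag on endogenous HLA-B. They were treated with IFN-beta (4.0 ng/ml) and titrated compounds (top 46 uM) for 24 hrs before lytic HiBiT detection.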
# [2] = target: Protein phosphatase 1D (Homo sapiens) (UniProt O15297); assay: RapidFire Mass Spectrometry qHTS Assay for Modulators of WT P53-Induced Phosphatase 1 (WIP1) (AID 1347424);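 also: amount of dephosphorylated VEPPL-S-QETFS peptide product formed by WIP1; series mostly up to about 63 µM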
# Protein phosphatase 1D (Homo sapiens), sequence (O15297 whole entry, looked up): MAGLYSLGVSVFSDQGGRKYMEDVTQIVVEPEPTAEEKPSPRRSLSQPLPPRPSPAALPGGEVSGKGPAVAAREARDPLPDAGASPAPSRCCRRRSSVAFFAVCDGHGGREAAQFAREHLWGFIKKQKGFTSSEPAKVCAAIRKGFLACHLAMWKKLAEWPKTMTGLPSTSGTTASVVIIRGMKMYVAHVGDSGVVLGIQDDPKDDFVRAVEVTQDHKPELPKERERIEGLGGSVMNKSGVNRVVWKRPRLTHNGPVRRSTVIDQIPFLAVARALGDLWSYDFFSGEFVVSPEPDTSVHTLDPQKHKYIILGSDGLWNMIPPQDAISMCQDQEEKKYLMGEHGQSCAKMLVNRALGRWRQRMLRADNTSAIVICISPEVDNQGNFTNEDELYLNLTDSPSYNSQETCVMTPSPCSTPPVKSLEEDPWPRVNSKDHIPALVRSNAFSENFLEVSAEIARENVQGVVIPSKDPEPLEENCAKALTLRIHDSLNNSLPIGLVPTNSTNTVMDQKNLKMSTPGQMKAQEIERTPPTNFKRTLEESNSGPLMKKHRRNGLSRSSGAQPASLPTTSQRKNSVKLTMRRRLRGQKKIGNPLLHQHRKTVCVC
# Outline: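 10 nM WIP1 + cpd, 1 h RT; + 2 uM VEPPL-pS-QETFS, 5 min RT; stop 0.5% formic acid; labelled product standard 1 uM; RapidFire MS. Buffer 50 mM Tris pH 7.5, 30 mM MgCl2, 1 mM TCEP.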
# [3] = target: Protein phosphatase 1D (Homo sapiens) (UniProt O15297); assay: Rhodamine-PBP qHTS Assay for Modulators of WT P53-Induced Phosphatase 1 (WIP1) (AID 1347425)
# Outline: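 Steps: enzyme with Rh-PBP sensor and compounds, room-temperature incubation of 1 hr, baseline read, addition of VEPPL-pS-QETFS (10 uM final), kinetic fluorescence reads at 525/598 nm. Activity equals final minus baseline signal.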
# [4] = Primary qHTS for inhibitors of La Crosse Virus (LACV) - induced cell death in SH-SY5Y cells (AID 1508616);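 also: top concentration of the series differs between compounds; higher means more rescue of cells from virus-induced death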
# Outline: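 Readout was luminescence from ATPLite 1step added after a 6-day LACV infection (0.01 MOI) of SH-SY5Y cells that had received pin-transferred compound 24 hr after seeding.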
compound,measurement,setting,value
CCOCc1nc2c(N)nc3ccccc3c2n1CC(C)(C)O,Potency,[1],inactive
CC1=C(CO)C(=O)O[C@@H]([C@@H](C)[C@H]2CC[C@H]3[C@@H]4C[C@H]5O[C@]56[C@@H](O)C=CC(=O)[C@]6(C)[C@H]4CC[C@]23C)C1,Potency,[1],0.466 µM (active)
CNCc1ccc(-c2cc(-c3nc(-c4ccc(S(=O)(=O)C(C)C)cc4)cnc3N)on2)cc1,Potency,[1],inactive
Cc1cc(Nc2cc(N3CCN(C)CC3)nc(/C=C/c3ccccc3)n2)n[nH]1,Potency,[1],5.23 µM (active)
Cc1cccc(Oc2cnc(=O)[nH]c2)c1,Potency,[1],inactive
CC#CC(=O)N1CCC[C@H]1c1nc(-c2ccc(C(=O)Nc3ccccn3)cc2)c2c(N)nccn12,Potency,[1],inactive
CCO[C@@H]1OC(=O)C[C@@H]1NC(=O)[C@@H]1CCCN1C(=O)[C@@H](NC(=O)c1ccc(N)c(Cl)c1)C(C)(C)C,Potency,[1],inactive
FC(F)(F)c1ccc(Nc2nc(-c3c(C(F)(F)F)nc4ccccn34)cs2)cc1,Potency,[1],4.66 µM (active)
CCN1CCN(Cc2ccc(Nc3ncc(F)c(-c4cc(F)c5nc(C)n(C(C)C)c5c4)n3)nc2)CC1,Potency,[1],10.4 µM (active)
Cc1ccc(NC(=O)c2ccc(CN3CC[C@H](N(C)C)C3)c(C(F)(F)F)c2)cc1Nc1nccc(-c2cncnc2)n1,Potency,[1],16.1 µM (active)
COc1ccc(C(=O)C2CCN(CC(=O)N(Cc3nc4c(c(=O)[nH]3)COCC4)CC3CC3)CC2)cc1,Potency,[1],inactive
CCC(C(=O)O)c1ccc(N2Cc3ccccc3C2=O)cc1 (stereo not drawn),Potency,[2],inactive
same,outcome,[3],inactive
same,outcome,[4],inactive
CC(C)c1cc(CNc2nc(Nc3cc(C4CC4)[nH]n3)cc(N3CCN(C)CC3)n2)on1,Potency,[1],0.523 µM (active)
c1cc(Nc2cc(C3CC3)[nH]n2)nc(Nc2ccc3nc[nH]c3c2)n1,Potency,[1],1.31 µM (active)
COC(=O)N(C)c1c(N)nc(-c2nn(Cc3ccccc3F)c3ncccc23)nc1N,Potency,[1],inactive
Cc1nc([C@](C)(O)CO)sc1-c1cnc(N)c(O[C@H](C)c2cc(F)ccc2-n2nccn2)c1,Potency,[1],inactive
CCN1CCN(Cc2ccc(NC(=O)Nc3ccc(Oc4cc(NC)ncn4)cc3)cc2C(F)(F)F)CC1,Potency,[1],7.39 µM (active)
O=C(O)c1ccc(CN2CCC(CN[C@@H]3C[C@H]3c3ccccc3)CC2)cc1,Potency,[1],inactive
COc1ccc(Cl)c(Nc2nc3ccccc3nc2NS(=O)(=O)c2cccc(NC(=O)C(C)(C)N)c2)c1,Potency,[1],inactive
CCOc1cc2ncc(C#N)c(Nc3ccc(F)c(Cl)c3)c2cc1NC(=O)/C=C/CN(C)C,Potency,[1],2.62 µM (active)
CN1CCN(c2ccc(C(=O)Nc3n[nH]c4ccc(Cc5cc(F)cc(F)c5)cc34)c(NC3CCOCC3)c2)CC1,Potency,[1],16.5 µM (active)
O=C(NOCC(O)CO)c1ccc(F)c(F)c1Nc1ccc(I)cc1F (stereo not drawn),Potency,[1],inactive
CCNC(=O)Nc1ncc(-c2cc(-c3c(C)cc(OC)cc3C)nc(-c3cnccn3)n2)s1,Potency,[1],inactive
CS(=O)(=O)N1CCC(NC(=O)c2[nH]ncc2NC(=O)c2c(Cl)cccc2Cl)CC1,Potency,[1],1.47 µM (active)
Cc1c(F)cc(C(=O)NC2CC2)cc1-c1c(F)cn2c(C(C)(C)C)nnc2c1F,Potency,[1],inactive
COCCOc1cnc2ccn([C@H](C)c3nnc4c(F)cc(-c5cnn(C)c5)cn34)c(=O)c2c1,Potency,[1],inactive
